Assay results from PubChem BioAssay (NCATS).
Results filed as inconclusive are left out. Activity calls are given as the source filed them. The call rests on the fitted dose curve; in most records, active means well fitted inhibition curve with a large enough effect; inconclusive means small, poorly fitted or top-dose-only effect; inactive means flat fitted curve, though single readings scatter.

Experiments:
Test in all cases: qHTS profiling for inhibitors of Plasmodium falciparum proliferation (AID 504749); further: nearly all actives have a fitted effect of over 60% in size
[1] = test system: CP260; conditions: P. falciparum in erythrocytes, SYBR Green DNA, 72 h; series mostly up to 28.7 µM
Method in brief: (§1)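 Each compound contacts P. falciparum-infected red blood cells for 72 h at 37 C; lysis buffer (Tris, EDTA, saponin, Triton X, SYBR Green I) is added and fluorescence measured next morning; values normalized to controls.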

[2] = test system: CP262; conditions: P. falciparum in erythrocytes, SYBR Green DNA, 72 h; series mostly up to 28.7 µM
Method in brief: as §1

[3] = test system: CP265; conditions: P. falciparum in erythrocytes, SYBR Green DNA, 72 h; series mostly up to 12.8 µM
Method in brief: as §1

[4] = test system: CP268; conditions: P. falciparum in erythrocytes, SYBR Green DNA, 72 h; series mostly up to 28.7 µM
Method in brief: as §1

[5] = test system: CP269; conditions: P. falciparum in erythrocytes, SYBR Green DNA, 72 h; series mostly up to 28.7 µM
Method in brief: as §1

[6] = test system: CP286; conditions: P. falciparum in erythrocytes, SYBR Green DNA, 72 h; series mostly up to 28.7 µM
Method in brief: as §1

[7] = test system: CP291; conditions: P. falciparum in erythrocytes, SYBR Green DNA, 72 h; series mostly up to 28.7 µM
Method in brief: as §1

[8] = test system: CP297; conditions: P. falciparum in erythrocytes, SYBR Green DNA, 72 h; series mostly up to 28.7 µM
Method in brief: as §1

[9] = test system: CP305; conditions: P. falciparum in erythrocytes, SYBR Green DNA, 72 h; series mostly up to 28.7 µM
Method in brief: as §1

[10] = test system: CP315; conditions: P. falciparum in erythrocytes, SYBR Green DNA, 72 h; series mostly up to 28.7 µM
Method in brief: as §1

[11] = test system: CP325; conditions: P. falciparum in erythrocytes, SYBR Green DNA, 72 h; series mostly up to 28.7 µM
Method in brief: as §1

[12] = test system: CP329; conditions: P. falciparum in erythrocytes, SYBR Green DNA, 72 h; series mostly up to 28.7 µM
Method in brief: as §1

[13] = test system: CP335; conditions: P. falciparum in erythrocytes, SYBR Green DNA, 72 h; series mostly up to 12.8 µM
Method in brief: as §1

[14] = test system: DIV14; conditions: P. falciparum in erythrocytes, SYBR Green DNA, 72 h; series mostly up to 28.7 µM
Method in brief: as §1

[15] = test system: DIV30; conditions: P. falciparum in erythrocytes, SYBR Green DNA, 72 h; series mostly up to 28.7 µM
Method in brief: as §1

[16] = test system: Dd2; conditions: P. falciparum in erythrocytes, SYBR Green DNA, 72 h; series mostly up to 28.7 µM
Method in brief: as §1

[17] = test system: ECU; conditions: P. falciparum in erythrocytes, SYBR Green DNA, 72 h; series mostly up to 28.7 µM
Method in brief: as §1

[18] = test system: FAB9; conditions: P. falciparum in erythrocytes, SYBR Green DNA, 72 h; series mostly up to 28.7 µM
Method in brief: as §1

[19] = test system: GB4; conditions: P. falciparum in erythrocytes, SYBR Green DNA, 72 h; series mostly up to 28.7 µM
Method in brief: as §1

[20] = test system: HB3; conditions: P. falciparum in erythrocytes, SYBR Green DNA, 72 h; series mostly up to 28.7 µM
Method in brief: as §1

[21] = test system: ICS; conditions: P. falciparum in erythrocytes, SYBR Green DNA, 72 h; series mostly up to 28.7 µM
Method in brief: as §1

[22] = test system: JCK; conditions: P. falciparum in erythrocytes, SYBR Green DNA, 72 h; series mostly up to 28.7 µM
Method in brief: as §1

[23] = test system: N140; conditions: P. falciparum in erythrocytes, SYBR Green DNA, 72 h; series mostly up to 28.7 µM
Method in brief: as §1

[24] = test system: P93_24; conditions: P. falciparum in erythrocytes, SYBR Green DNA, 72 h; series mostly up to 28.7 µM
Method in brief: as §1

[25] = test system: P94_40; conditions: P. falciparum in erythrocytes, SYBR Green DNA, 72 h; series mostly up to 28.7 µM
Method in brief: as §1

[26] = test system: PAD; conditions: P. falciparum in erythrocytes, SYBR Green DNA, 72 h; series mostly up to 28.7 µM
Method in brief: as §1

[27] = test system: PC26; conditions: P. falciparum in erythrocytes, SYBR Green DNA, 72 h; series mostly up to 28.7 µM
Method in brief: as §1

[28] = test system: TAB109; conditions: P. falciparum in erythrocytes, SYBR Green DNA, 72 h; series mostly up to 12.8 µM
Method in brief: as §1

[29] = test system: TAB113; conditions: P. falciparum in erythrocytes, SYBR Green DNA, 72 h; series mostly up to 28.7 µM
Method in brief: as §1

[30] = test system: TAB165; conditions: P. falciparum in erythrocytes, SYBR Green DNA, 72 h; series mostly up to 28.7 µM
Method in brief: as §1

[31] = test system: W2; conditions: P. falciparum in erythrocytes, SYBR Green DNA, 72 h; series mostly up to 12.8 µM
Method in brief: as §1

Measured: Potency
Potency means the concentration at half of the fitted maximal effect.

O=[As]O[As]=O (stereo unspecified)
inactive: [2]
active: [1] 6.31 µM | [3] 12.6 µM | [4] 15.1 µM | [5] 6.01 µM | [6] 8.91 µM | [7] 6.75 µM | [8] 9.53 µM | [9] 8.49 µM | [10] 13.5 µM | [11] 6.75 µM | [12] 15.1 µM | [13] 7.57 µM | [14] 6.01 µM | [15] 8.49 µM | [16] 7.94 µM | [17] 8.91 µM | [18] 11.2 µM | [19] 8.49 µM | [20] 11.2 µM | [21] 7.08 µM | [22] 11.2 µM | [23] 7.94 µM | [24] 5.01 µM | [25] 7.08 µM | [26] 8.91 µM | [27] 15.1 µM | [28] 7.08 µM | [29] 7.94 µM | [30] 6.31 µM | [31] 4.26 µM
